Hit rate of the full screen: of about 340,000 compounds, about 4,500 (1.3%) were called active. Where a call stands in place of a potency, no number is given. Inconclusive results (about 5%) are left out. This is one part of a sample in which actives are shown more often than they occur. Calls come from the whole dose curve; as a rule, active = well fitted inhibition curve with a large enough effect; inconclusive = small, poorly fitted or top-dose-only effect, or another doubt; inactive = no such curve, though single readings can be large or run the other way.
Each compound was assayed against DNA polymerase beta (Homo sapiens) (UniProt P06746) (assay: qHTS Assay for Inhibitors of DNA Polymerase Beta). Conditions: Pol beta primer extension/strand displacement, fluorescence kinetic; series mostly up to 114 µM.
Procedure, shortened: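 10 nM enzyme + cpd, 15 min RT; start with substrate 50 nM final; read 0 min and after 10 min RT. Corrected, normalized data; 4-parameter Hill curve fit.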
Potency is the fitted concentration of half-maximal effect.

Compound	Potency
CC1CCN(S(=O)(=O)c2ccc3c(ccn3CCC(=O)NCc3ccc(N(C)C)cc3)c2)CC1	inactive
O=C1NN(c2ccccc2)C(=O)/C1=C/c1ccc(-c2cccc(C(=O)O)c2)o1	35.5 µM (active)
Cc1ccc2nc(/C(C#N)=C/c3ccccc3F)[nH]c2c1	inactive
CC(C)c1cc(C(=O)N/N=C/C(Br)=C/c2ccccc2)n[nH]1	inactive
COc1cc(OC)cc(C(=O)Nc2c(C(=O)Nc3ccc(F)cc3)oc3ccccc23)c1	inactive
O=C(Nc1nc2c(s1)CCCC2)c1ccccc1F	inactive
COCCNC(=O)c1ccc2c(c1)N(Cc1cccc(Cl)c1)C(=O)c1ccccc1S2(=O)=O	inactive
Cc1ccc(NC(=O)c2ccc3[nH]c(C)cc(=O)c3c2)c(C)c1	inactive
CCc1c(C)nc2cc(-c3cccs3)[nH]n2c1=O	inactive
O=C(O)c1cc(Cl)c(Cl)cc1C(=O)Nc1cccc2ncccc12	inactive
COc1ccccc1CCNC(=O)c1cccn1-c1nnc(N2CCCCC2)s1	inactive
Cc1cccc(NC(c2cccc(F)c2)c2ccc3ccc(C)nc3c2O)n1 (centres undefined)	inactive
CCc1ccccc1NC(=O)Cc1ccc(NC(=O)N2CCCCc3ccccc32)cc1	inactive
CC(=O)Nc1ccc(Nc2c3ccccc3nc3ccccc23)cc1	17.8 µM (active)
CCc1ccc(NC(=O)Cn2nnc(C(=O)NCc3ccc4c(c3)OCO4)c2N)cc1	inactive
O=C1CCCC(O)=C1N=Nc1ccc(S(=O)(=O)N2CCOCC2)cc1	inactive
COc1cccc(CN2CCc3nc(SCC(=O)Nc4ccccc4)[nH]c(=O)c3C2)c1	inactive
Cc1ccc(-c2cc(C(=O)N/N=C/C=C/c3ccccc3)n[nH]2)o1	17.8 µM (active)
Cc1nc2c(c(C)nn2-c2ccccc2)c(C)c1CCC(=O)NCCc1ccc(Cl)cc1	inactive
Cc1ccc(-n2ncc3c(=O)n(-c4ccc(C)c(C)c4)c(-c4ccco4)nc32)cc1	inactive
Cc1ccc(/C=N/NC(=O)CSc2nc3ccccc3o2)cc1	44.7 µM (active)
C/C=C\C=C\C(=O)N1CC2(CC(c3cccc(NC(=O)/C(C)=C\C)c3)=NO2)C[C@H]1C(N)=O (some centres undefined)	inactive
O=C(Cn1cc(SCc2ccccc2)c2ccccc21)N1CCCCC1	inactive
CC(C)c1ccc2oc(-c3cc(NC(=O)c4cccs4)ccc3Cl)nc2c1	inactive
COc1ccc(/C=C2/SC(=O)N(CCCCCC(=O)Nc3ccccc3C(=O)O)C2=S)cc1	inactive
CCCCOc1ccc(CNC(=O)c2ccc3c(c2)N(C)C(=O)C2CCCCN32)cc1 (centres undefined)	inactive
CCN(CCCNC(=O)c1cc2c(=O)n(CC)c3ccccc3c2s1)Cc1ccccc1	inactive
O=C(COC(=O)c1ccc(F)cc1F)Nc1ncccn1	35.5 µM (active)
N#Cc1c(-c2ccc(F)cc2)nc(-c2ccccc2)[nH]c1=O	inactive

From PubChem BioAssay AID485314 (National Center for Advancing Translational Sciences (NCATS), 2010)
